# TCR CD3 inh: inhibitors of human TCR-CD3 interaction, primary screen, biochemical, fluorescence, TAMRA-labeled TCR probe; T-cell receptor (TCR); inhibition, % at 9.4 µM; actives 0.37% (n = 360,000); in the data active = inhibition above about 19%;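 also: recombinant mutant TCR 2C K166C tagged with TAMRA read by polarization; 0% = receptor in buffer alone and 100% = receptor with positive control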
# MBD2 DNA inh: inhibitors of MBD2 binding to methylated DNA, primary screen, biochemical, TR-FRET, DNA-binding domain, human. Methyl-CpG-binding domain protein 2 (Homo sapiens), Q9UBB5. inhibition, % at 4.4 µM. AID 686964, 2013. actives 0.31% (n = 370,000). MBD2 binding to methylated oligonucleotide; in the data active = inhibition above about 13%
# UHRF1 MBD2 ctr: UHRF1 methylated DNA binding inhibitors, primary screen, counter-screen for MBD2 inhibitor project, biochemical, TR-FRET, human UHRF1, single concentration | E3 ubiquitin-protein ligase UHRF1 (Homo sapiens), Q96T88 | UHRF1 binding to methylated oligo | inhibition, % at 4.4 µM | actives 0.75% (n = 370,000);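 also: UHRF1 SRA domain binding a hemimethylated CpG hairpin DNA probe; 0% = median of test compound wells and 100% = reference inhibitor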
# Target sequence (Q96T88 whole entry, looked up, the tested form may be a part): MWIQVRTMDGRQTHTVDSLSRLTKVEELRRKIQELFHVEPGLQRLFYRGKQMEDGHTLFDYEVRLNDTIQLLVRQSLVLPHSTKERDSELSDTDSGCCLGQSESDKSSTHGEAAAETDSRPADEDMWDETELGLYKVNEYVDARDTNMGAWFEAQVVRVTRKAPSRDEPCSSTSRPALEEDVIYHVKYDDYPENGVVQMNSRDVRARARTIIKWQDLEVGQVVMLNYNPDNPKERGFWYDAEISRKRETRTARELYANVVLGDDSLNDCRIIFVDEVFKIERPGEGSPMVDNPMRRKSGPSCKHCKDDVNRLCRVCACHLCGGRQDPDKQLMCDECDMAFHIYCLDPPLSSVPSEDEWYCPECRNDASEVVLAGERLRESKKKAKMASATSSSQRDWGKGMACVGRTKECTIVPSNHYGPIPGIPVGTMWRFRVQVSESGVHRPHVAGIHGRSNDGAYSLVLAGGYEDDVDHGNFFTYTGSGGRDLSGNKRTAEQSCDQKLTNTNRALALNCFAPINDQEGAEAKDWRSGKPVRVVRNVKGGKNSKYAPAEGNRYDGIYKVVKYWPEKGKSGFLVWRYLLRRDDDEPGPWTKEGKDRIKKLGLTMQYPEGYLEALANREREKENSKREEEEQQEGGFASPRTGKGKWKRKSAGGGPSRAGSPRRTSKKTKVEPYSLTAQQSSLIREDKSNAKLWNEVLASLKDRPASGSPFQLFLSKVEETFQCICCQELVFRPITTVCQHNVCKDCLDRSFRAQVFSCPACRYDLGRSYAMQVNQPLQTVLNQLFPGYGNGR
# Rin1 Abl inh: inhibitors of Rin1-Abl protein binding, primary screen, biochemical, TR-FRET; inhibition, % at 7.35 µM; actives 0.4% (n = 360,000); AID 588664, 2011; in the data active = inhibition above about 5%, passing the limit was not always enough
# LEDGF integ inh: blockers of LEDGF/p75-dependent integrase strand transfer – biochemical, TR-FRET, high throughput, primary screen. HIV-1 integrase (with human LEDGF/p75). TR-FRET IN-LEDGF/p75 DNA integration, Eu/Cy5. inhibition, % at 3.7 µM. actives 0.64% (n = 370,000). AID 743269, 2014;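 active = inhibition above the screen-wide mean plus 3 SD, cut at about 13% in these data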;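 also: signal is the Cy5 over europium emission ratio at 671 and 618 nm; 0% = plate median of compound wells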
# UHRF1 ctr MBD2: UHRF1 methylated DNA binding inhibitors, counter-screen for MBD2 inhibitor project, biochemical, TR-FRET, human UHRF1; shares compounds with MBD2 DNA inh; UHRF1 binding to methylated oligonucleotide; inhibition, % at 4.4 µM; actives 25% (n = 1,000); AID 720530, 2013;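 also: UHRF1 SRA domain binding a labeled hemimethylated CpG hairpin DNA; 0% = vehicle only and 100% = reference inhibitor with vehicle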
# MBD2 confirm: inhibitors of MBD2 binding to methylated DNA, confirmation, biochemical, TR-FRET, DNA-binding domain, human; shares compounds with MBD2 DNA inh; TR-FRET MBD2-DBD binding to methylated oligonucleotide; inhibition, % at 4.4 µM; actives 26% (n = 1,000); AID 720531, 2013; in the data active = inhibition above about 14%
# Active calls of the source: *; . = no result given; ! = repeats disagree. An excerpt weighted towards active compounds, which were near 2% of everything screened. Rule as the data show it, unless noted: active = inhibition above about 21%; inactive = the rest.
SMILES,TCR CD3 inh,MBD2 DNA inh,UHRF1 MBD2 ctr,Rin1 Abl inh,LEDGF integ inh,UHRF1 ctr MBD2,MBD2 confirm
Cc1ccc(CC(=O)Nc2nc3c(s2)CCCC3)cc1,-2.0,13.1*,11.1,-1.1,-0.6,5.4,3.0
CCN(CC)CCN1C(=O)c2cccc3cc(N)cc(c23)C1=O,-8.7,14.3*,-3.0,-16.5,3.5,-1.4,8.1
CC(C)(C)NC(=O)NC(=O)CSc1nnc(COc2ccccc2Cl)o1,1.9,20.7*,30.9*,4.9,2.9,10.5,3.4
COc1ccc(-c2coc3c(C(=O)Nc4cccnc4)cccc23)c(C)c1,1.2,-1.4,0.9,-4.5,-0.5,.,.
COc1ccc2cc3cc(C(=O)Nc4ccc(F)cc4)sc3nc2c1,.,28.6*,8.4,.,-3.0,29.4*,27.6*
Cc1cc(NC(=NC2CC2)c2ccccc2F)n(-c2ccccc2)n1,-0.4,14.6*,21.1*,4.6,-2.9,8.7,3.0
COc1ccc2c(/C=N/Nc3ccc(C(=O)O)cc3)c[nH]c2c1,5.2,3.1,0.0,0.5,-1.1,.,.
CC(=O)Nc1ccc2c(c1)C(=O)c1ccc(Cl)cc1-2,0.7,-0.3,-5.1,-0.5,-1.1,.,.
Cc1cc(C)c2c(=O)n3c(nc2c1)C(CC(C)C)NC(=O)c1cccnc1-3 (stereo not drawn),8.6,-1.4,-1.6,-2.1,-1.6,.,.
CNc1nc(NC)c2cn[nH]c2n1,-4.9,0.1,2.7,-1.0,2.0,.,.
CN1CCC(n2[nH]c(-c3ccccc3)c(Cc3ccccc3)c2=O)CC1,-3.8,-0.7,-7.2,3.9,-3.7,.,.
CSc1ccccc1OCc1cc(C(=O)N[C@H]2CCCCNC2=O)no1,-3.6,-1.6,1.4,4.7,-1.2,.,.
CC(C)c1cccc(C(C)C)c1NC(=O)c1ccc(-c2cc(Cl)ccc2Cl)o1,-9.7,1.4,4.7,0.9,0.0,.,.
COc1ccc(CCNC(=O)Nc2ccc3nc([C@@H]4O[C@H](CO)[C@@H](O)[C@H](O)[C@H]4O)[nH]c3c2)cc1Br,5.1,-5.6,-1.2,0.9,-2.5,.,.
NS(=O)(=O)c1ccc(CCNC(=O)CCS(=O)(=O)c2ccc(Br)cc2)cc1,0.7,17.3*,29.3*,-0.5,-0.3,43.6*,29.7*
CC(=O)N(Cc1ccccc1)c1nccs1,8.7,0.7,-1.9,.,2.5,.,.
O=C(Nc1c[nH]c(=O)[nH]c1=O)c1cc([N+](=O)[O-])cc([N+](=O)[O-])c1,1.2,29.3*,-2.5,-2.0,-0.2,0.1,4.2
COc1cc(CC(=O)N2CCN(C(=O)C3CCCO3)CC2)cc(OC)c1OC (stereo not drawn),1.1,-7.0,-0.7,2.1,-2.0,.,.
Cc1cc2c(=Cc3ccc(N(C)C)cc3)c3ccccc3n2[n+]1C,-30.1,32.1*,47.3*,-26.2,0.4,60.0*,63.7*
CN(C)c1ccc(C=C(C#N)C(=O)c2ccccc2)cc1Br,-6.2,1.2,2.5,2.9,4.2,.,.
CC(C)Oc1ccc2nnnn2n1,-2.9,14.4*,21.7*,0.2,-0.1,8.8,3.6
CC1(C(=O)NS(=O)(=O)c2ccc(Br)cc2)CCN1C(=O)CC1CCCCC1 (stereo not drawn),-4.6,17.9*,4.2,-3.3,0.0,4.1,1.9
NCc1cc2c3c(c1)CCCN3CCC2,1.1,18.3*,16.0,0.4,1.4,17.1,15.3*
COc1ccc(C(=O)c2ccc3oc(-c4ccc(OC)cc4)c(C#CCCO)c3c2)cc1,-10.8,-5.0,-2.4,2.7,-0.3,.,.
CCN(CC)C(=S)NC(=O)c1ccc(F)cc1,4.8,26.7*,-1.4,2.2,1.8,2.9,4.0
SMILES,TCR CD3 inh,MBD2 DNA inh,UHRF1 MBD2 ctr,Rin1 Abl inh,LEDGF integ inh,UHRF1 ctr MBD2,MBD2 confirm
COc1ccc(/C=C\c2nc(O)c([N+](=O)[O-])c(=O)[nH]2)cc1O,6.4,39.1*,-5.1,-2.5,1.4,11.8,-1.6
CC(C)N1CCSC1=S,-8.2,-5.4,0.7,3.3,0.5,.,.
Cc1cc(C)n(/C(=C/N(C)C)C(=O)c2ccccc2)n1,1.0,-4.1,0.2,1.6,6.4,.,.
COc1cc(C(O)c2nc(-c3ccccc3)cs2)ccc1F (stereo not drawn),-6.4,13.9*,-2.3,1.9,3.1,1.4,3.5
COc1ccc(-c2oc3ncnc(NCCCN(C)C)c3c2-c2ccc(OC)cc2)cc1,-5.2,15.1*,5.0,-2.9,2.1,14.2,10.4
COC(=O)C1CCN(C(c2cccs2)c2sc3nc(C)nn3c2O)CC1 (stereo not drawn),8.3,19.4*,9.6,-5.7,-2.4,1.4,1.6
COc1ccc(CNC(=O)c2cccc3c2C(=O)N(CC2CCCO2)C3)cc1 (stereo not drawn),-13.3,31.5*,3.0,0.5,7.9,5.7,3.4
CCc1ccc(/C=C2\SC(=S)N(CCCC(=O)Nc3cc(C)on3)C2=O)cc1,3.5,14.7*,-1.4,-2.0,-1.1,2.7,1.8
COc1ccc(C(O)c2ncc(-c3cccc(F)c3)[nH]2)cc1F (stereo not drawn),1.6,-1.7,-1.4,0.3,-0.7,.,.
Cc1c(CC(=O)O)c(=O)oc2c(C)c3occ(-c4ccc(Br)cc4)c3cc12,4.7,29.8*,0.6,3.9,2.7,0.5,2.6
Clc1ccc(CNc2ncccn2)cc1,-4.6,2.6,3.9,0.9,-4.8,.,.
Cc1cccc(Cn2cc(SCC(=O)Nc3nccs3)c3ccccc32)c1,1.2,30.1*,1.2,-1.9,1.6,5.5,0.9
CCCOc1ccc(/C=C/C(=O)O)cc1OC,-7.4,-1.4,1.1,1.5,-1.4,.,.
COC(=O)[C@]12C[C@H](CC(=O)NCc3cccc(C(F)(F)F)c3)C(=O)N(Cc3cccc4ccccc34)C1=C[C@H](C(C)(C)C)O[C@@H]2C,.,25.2*,-0.4,.,-0.7,-0.3,2.1
COCCCNc1nc2ccccc2nc1NS(=O)(=O)c1ccc(OC)cc1,0.2,4.0,2.3,-4.6,-1.2,.,.
Cc1cccc(CN2CCN(C3CN(Cc4cn(Cc5cccc(C(F)(F)F)c5)nn4)S(=O)(=O)C3)CC2)c1 (stereo not drawn),5.8,14.0*,17.7,.,3.0,7.3,11.2
